The supplement of paper PMC9262897, “Low-cost anti-mycobacterial drug discovery using engineered E. coli” (Nature Communications, 2022)
Structures can show the parent of a compound that is named as a salt. ± gives the standard deviation of the averaged measurements.

Key:
Assay in all cases: growth (OD600 after 10 h); higher = more growth (less inhibition)
[1] = system: E. coli TESEC Alr+ wild-type control; settings: compound 0.1 mM; raw OD600 reference: median of DMSO wells 0.241, cell-free background 0.041
Protocol: (§1)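 TESEC Mtb Alr E. coli, or the Alr+ wild-type control, in 384-well plates with Prestwick library compounds at 0.1 mM and 1% DMSO, across arabinose induction levels of 1E3 to 1E7 nM. Growth is read as OD600 after 10 h at 37 °C in triplicate biological replicates.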

E. coli TESEC Mtb Alr [2] = settings: compound 0.1 mM
Protocol: as §1

E. coli TESEC Mtb Asd = settings: compound 0.1 mM
Protocol: (§2)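 TESEC E. coli strains in which the native enzyme is deleted and replaced by arabinose-inducible Mtb Asd, DapB, CysH or TrpD, each grown in its selective medium. Strains were screened against the Prestwick library at 0.1 mM and 1% DMSO in 384-well format at low and high arabinose induction. Growth is read as OD600 after 10 h in triplicate.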

E. coli TESEC Mtb DapB = settings: compound 0.1 mM
Protocol: as §2

[3] = system: E. coli TESEC Alr+ wild-type control; settings: compound 0.1 mM; raw OD600 reference: median of DMSO wells 0.49, cell-free background 0.052
Protocol: (§3)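 TESEC Mtb Alr E. coli (ΔaraC ΔtolC ΔentC Δalr ΔdadX, arabinose-inducible Mtb Alr) or the Alr+ wild-type control strain, grown in defined M9-fructose medium without D-alanine in 96-well plates with Prestwick library compounds at 0.1 mM and 1% DMSO. Low Alr induction is 0.1 µM arabinose and high induction is 10 mM arabinose.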

E. coli TESEC Mtb Alr [4] = settings: compound 0.1 mM; remark: listed apart in the source
Protocol: as §3

[5] = arabinose 1000 nM, raw OD600 reference: median of DMSO wells 0.294, cell-free background 0.041
[6] = arabinose 10000 nM, raw OD600 reference: median of DMSO wells 0.264, cell-free background 0.041
[7] = arabinose 100000 nM, raw OD600 reference: median of DMSO wells 0.201, cell-free background 0.041
[8] = arabinose 1000000 nM, raw OD600 reference: median of DMSO wells 0.193, cell-free background 0.041
[9] = arabinose 10000000 nM, raw OD600 reference: median of DMSO wells 0.146, cell-free background 0.041
[10] = arabinose induction (level): High, raw OD600 reference: median of DMSO wells 0.331, cell-free background 0.041
[11] = arabinose induction (level): Low, raw OD600 reference: median of DMSO wells 0.417, cell-free background 0.041
[12] = arabinose induction (level): High, raw OD600 reference: median of DMSO wells […], cell-free background 0.041
[13] = arabinose induction (level): Low, raw OD600 reference: median of DMSO wells 0.227, cell-free background 0.041
[14] = arabinose 100 nM, raw OD600 reference: median of DMSO wells 0.413, cell-free background 0.052
[15] = arabinose 10000000 nM, raw OD600 reference: median of DMSO wells […], cell-free background 0.052

Row | SMILES | growth [1] | growth (E. coli TESEC Mtb Alr [2]; [5]) | growth (E. coli TESEC Mtb Alr [2]; [6]) | growth (E. coli TESEC Mtb Alr [2]; [7]) | growth (E. coli TESEC Mtb Alr [2]; [8]) | growth (E. coli TESEC Mtb Alr [2]; [9]) | growth (E. coli TESEC Mtb Asd; [10]) | growth (E. coli TESEC Mtb Asd; [11]) | growth (E. coli TESEC Mtb DapB; [12]) | growth (E. coli TESEC Mtb DapB; [13]) | growth [3] | growth (E. coli TESEC Mtb Alr [4]; [14]) | growth (E. coli TESEC Mtb Alr [4]; [15])
1 | CC(C)NCC(O)c1ccc(O)c(O)c1 (single isomer, unassigned; (-)) [(-)-Isoproterenol hydrochloride] | 0.236 ± 0.0036 | 0.289 ± 0.0076 | 0.278 ± 0.015 | 0.184 ± 0.02 | 0.199 ± 0.004 | 0.143 ± 0.0042 | 0.281 ± 0.052 | 0.392 ± 0.03 | 0.191 ± 0.014 | 0.23 ± 0.035 | 0.539 ± 0.066 | 0.4345 ± 0.003 | 0.32 ± 0.02
2 | CN1CCCN=C1/C=C/c1cccs1 [Pyrantel tartrate] | 0.235 ± 0.0042 | 0.278 ± 0.0075 | 0.268 ± 0.0081 | 0.191 ± 0.015 | 0.187 ± 0.00096 | 0.148 ± 0.0055 | 0.347 ± 0.032 | 0.416 ± 0.039 | 0.197 ± 0.0092 | 0.249 ± 0.046 | 0.458 ± 0.043 | 0.409 ± 0.0096 | 0.3434 ± 0.0026
3 | CN(C)CCCN1c2ccccc2Sc2ccc(C(F)(F)F)cc21 [Triflupromazine hydrochloride] | 0.0405 ± 0.00036 | 0.03957 ± 0.00015 | 0.0392 ± 0.00026 | 0.0407 ± 0.00062 | 0.0391 | 0.042 ± 0.00055 | 0.0504 ± 0.0028 | 0.0491 ± 0.0012 | 0.0483 ± 0.00081 | 0.211 ± 0.15 | 0.049 ± 0.00076 | 0.298 ± 0.21 | 0.0543 ± 0.0015
4 | Nc1ccc(S(=O)(=O)Nc2ccc(Cl)nn2)cc1 [Sulfachloropyridazine] | 0.241 ± 0.0064 | 0.285 ± 0.029 | 0.174 ± 0.0032 | 0.231 ± 0.022 | 0.0969 ± 0.0044 | 0.165 ± 0.0072 | 0.392 ± 0.14 | 0.412 ± 0.042 | 0.193 ± 0.013 | 0.236 ± 0.03 | 0.425 ± 0.022 | 0.421 ± 0.005 | 0.28 ± 0.029
5 | Cc1ccc(-c2cc(C(F)(F)F)nn2-c2ccc(S(N)(=O)=O)cc2)cc1 [Celecoxib] | 0.0401 ± 0.00046 | 0.041 ± 0.0023 | 0.0401 ± 0.00091 | 0.0415 ± 0.0019 | 0.0418 ± 0.0037 | 0.04133 ± 0.00035 | 0.04733 ± 0.00047 | 0.0479 ± 0.00085 | 0.0473 ± 0.00055 | 0.0486 ± 0.0019 | 0.425 ± 0.11 | 0.308 ± 0.021 | 0.0533 ± 0.0036
6 | N=C(N)NCC1COC2(CCCCC2)O1 (stereo not drawn) [Guanadrel sulfate] | 0.241 ± 0.0075 | 0.296 ± 0.0091 | 0.258 ± 0.0067 | 0.204 ± 0.017 | 0.183 ± 0.0022 | 0.138 ± 0.0046 | 0.363 ± 0.079 | 0.368 ± 0.036 | 0.22 ± 0.023 | 0.227 ± 0.039 | 0.635 ± 0.012 | 0.406 ± 0.013 | 0.324 ± 0.012
7 | Nc1ccc(C(=O)O)c(O)c1 [4-aminosalicylic acid] | 0.247 ± 0.0075 | 0.305 ± 0.011 | 0.277 ± 0.0057 | 0.201 ± 0.017 | 0.19 ± 0.004 | 0.153 ± 0.0068 | 0.222 ± 0.024 | 0.377 ± 0.086 | 0.199 ± 0.025 | 0.263 ± 0.017 | 0.545 ± 0.044 | 0.422 ± 0.0061 | 0.302 ± 0.014
8 | CCN(CC)C(=S)SSC(=S)N(CC)CC [Disulfiram] | 0.278 ± 0.0078 | 0.197 ± 0.027 | 0.115 ± 0.0063 | 0.161 ± 0.014 | 0.0709 ± 0.0023 | 0.06003 ± 0.00047 | 0.192 ± 0.028 | 0.33 ± 0.034 | 0.161 ± 0.013 | 0.211 ± 0.01 | 0.443 ± 0.066 | 0.23 ± 0.093 | 0.146 ± 0.008
9 | Nc1ccc(S(=O)(=O)NC(=O)c2ccccc2)cc1 [Sulfabenzamide] | 0.256 ± 0.012 | 0.321 ± 0.023 | 0.254 ± 0.005 | 0.221 ± 0.022 | 0.172 ± 0.0025 | 0.156 ± 0.0061 | 0.402 ± 0.12 | 0.409 ± 0.033 | 0.221 ± 0.016 | 0.245 ± 0.018 | 0.43 ± 0.0081 | 0.4062 ± 0.0031 | 0.334 ± 0.025
10 | CC(C)NCC(O)c1ccc(O)c(O)c1 (single isomer, unassigned; (+)) [(+)-Isoproterenol (+)-bitartrate salt] | 0.211 ± 0.0042 | 0.274 ± 0.02 | 0.2493 ± 0.0013 | 0.18 ± 0.015 | 0.149 ± 0.0077 | 0.137 ± 0.0022 | 0.328 ± 0.028 | 0.468 ± 0.034 | 0.2017 ± 0.0019 | 0.199 ± 0.0075 | 0.497 ± 0.044 | 0.412 ± 0.013 | 0.326 ± 0.021
11 | N[C@@H](C(=O)N[C@@H]1C(=O)N2C(C(=O)O)=C(Cl)CS[C@H]12)c1ccccc1 [Cefaclor hydrate] | 0.264 ± 0.0067 | 0.315 ± 0.0086 | 0.249 ± 0.0072 | 0.244 ± 0.025 | 0.1991 ± 0.0017 | 0.158 ± 0.021 | 0.333 ± 0.052 | 0.425 ± 0.067 | 0.201 ± 0.0068 | 0.247 ± 0.017 | 0.489 ± 0.033 | 0.224 ± 0.036 | 0.354 ± 0.032
12 | Cc1cc(-n2c(=O)[nH]c(=O)n(C)c2=O)ccc1Oc1ccc(SC(F)(F)F)cc1 [Toltrazuril] | 0.0494 ± 0.013 | 0.0602 ± 0.032 | 0.0431 ± 0.006 | 0.0449 ± 0.0059 | 0.0576 ± 0.031 | 0.0455 ± 0.0035 | 0.0752 ± 0.012 | 0.203 ± 0.057 | 0.227 ± 0.017 | 0.254 ± 0.016 | 0.137 ± 0.043 | 0.0828 ± 0.028 | 0.0543 ± 0.0016
13 | CN(C)CCN(Cc1ccccc1)c1ccccn1 [Tripelennamine hydrochloride] | 0.203 ± 0.0015 | 0.281 ± 0.0071 | 0.254 ± 0.0058 | 0.181 ± 0.0046 | 0.184 ± 0.003 | 0.133 ± 0.004 | 0.232 ± 0.055 | 0.329 ± 0.1 | 0.177 ± 0.0099 | 0.209 ± 0.027 | 0.537 ± 0.091 | 0.406 ± 0.0074 | 0.307 ± 0.0053
14 | OC(CCN1CCCCC1)(c1ccccc1)c1ccccc1 [Pridinol methanesulfonate salt] | 0.226 ± 0.0064 | 0.299 ± 0.011 | 0.28 ± 0.012 | 0.193 ± 0.0055 | 0.177 ± 0.0082 | 0.151 ± 0.0016 | 0.468 ± 0.015 | 0.466 ± 0.027 | 0.194 ± 0.02 | 0.262 ± 0.035 | 0.469 ± 0.027 | 0.397 ± 0.032 | 0.352 ± 0.011
15 | O=C(CCCN1CCC(O)(c2ccc(Br)cc2)CC1)c1ccc(F)cc1 [Bromperidol] | 0.215 ± 0.0079 | 0.287 ± 0.0074 | 0.265 ± 0.0061 | 0.218 ± 0.028 | 0.179 ± 0.0028 | 0.148 ± 0.0045 | 0.254 ± 0.025 | 0.344 ± 0.092 | 0.177 ± 0.014 | 0.215 ± 0.044 | 0.381 ± 0.013 | 0.417 ± 0.0095 | 0.306 ± 0.022
16 | C=CCSCC1Nc2cc(Cl)c(S(N)(=O)=O)cc2S(=O)(=O)N1 (stereo not drawn) [Althiazide] | 0.244 ± 0.006 | 0.301 ± 0.019 | 0.2578 ± 0.0023 | 0.219 ± 0.016 | 0.183 ± 0.011 | 0.141 ± 0.0034 | 0.261 ± 0.052 | 0.441 ± 0.019 | 0.209 ± 0.0088 | 0.242 ± 0.018 | 0.444 ± 0.049 | 0.383 ± 0.006 | 0.326 ± 0.012
